# A selection: hits, their analogues and other compounds. The true share with any hit is near 12%.
# HP1b chromo inh: HTS for Inhibitors of HP1-beta Chromodomain Interactions with Methylated Histone Tails | AlphaScreen HP1-beta / biotin-H3K9me3 peptide binding | Potency, µM (titrated, usually from 114 µM), without a hit: top-dose activity change, negative = inhibition, most hits filed as inhibitors | 0.56% of 390,000 active | AID 540317, 2011; also: potency is read from the fitted curve at half-maximal effect; nearly all actives have a fitted effect of over 70% in size
# Target sequence (P83916 whole entry, looked up): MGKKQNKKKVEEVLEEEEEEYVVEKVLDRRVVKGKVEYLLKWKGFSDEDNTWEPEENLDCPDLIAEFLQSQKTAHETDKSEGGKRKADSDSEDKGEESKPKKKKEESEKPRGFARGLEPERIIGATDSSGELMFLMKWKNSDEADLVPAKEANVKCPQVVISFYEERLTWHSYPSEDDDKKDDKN
#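 Compound inhibition of the preformed complex between 50 nM HP1-beta and 50 nM biotinylated H3K9me3 peptide was read by AlphaScreen. Buffer was PBS pH 7.4 with 0.01% Tween-20. Incubations ran 30 min at room temperature, with 10 ug/mL donor/acceptor beads.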
# JMJD2A Tudor: qHTS Assay for Inhibitors of JMJD2A-Tudor Domain. AlphaScreen JMJD2A-Tudor / H3K4me3 peptide binding. Lysine-specific demethylase 4A (Homo sapiens), O75164. 4.4% of 390,000 active. Potency, µM (doses to about 114 µM), inactives show top-dose activity change, negative = inhibition, hits mostly inhibitors; also: potency is read from the fitted curve at half-maximal effect; % is scaled to controls: 0 for no effect and ±100 for the full control effect; nearly all actives have a fitted effect of over 50% in size
# PLK1 PBD inh: qHTS for Inhibitors of PLK1-PDB (polo-like kinase 1 - polo-box domain): Primary Screen; Plk1 PBD binding of FITC phosphopeptide, fluorescence polarization; 2.8% of 360,000 active; Potency, µM, for the others: max response, negative = inhibition, most hits filed as inhibitors; Serine/threonine-protein kinase PLK1 (Homo sapiens), P53350; also: potency is read from the fitted curve at half-maximal effect; series mostly up to about 57 µM; % is scaled to controls: 0 for no effect and ±100 for the full control effect; nearly all actives have a fitted effect of over 65% in size
# BAZ2B inh: qHTS Assay for Inhibitors of BAZ2B. 4.4% of 360,000 active. AlphaScreen BAZ2B-H3K14Ac peptide displacement. Potency, µM (series often up to 114 µM), for the others: at the top dose activity change, negative = inhibition, most hits filed as inhibitors. AID 504333, 2011. Bromodomain adjacent to zinc finger domain protein 2B (Homo sapiens), Q9UIF8; also: potency is read from the fitted curve at half-maximal effect; % is scaled to controls: 0 for no effect and ±100 for the full control effect; nearly all actives have a fitted effect of over 60% in size
#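 AlphaScreen displacement of biotin-H3(5-23)K14Ac peptide (50 nM final) from BAZ2B (50 nM final) in PBS pH 7.4, 0.01% Tween-20; complex preformed 30 min RT, then compounds (top 110 uM) 30 min RT, beads 20 min dark.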
# PI5P4Ka inh: qHTS for Inhibitors of phosphatidylinositol 5-phosphate 4-kinase (PI5P4K). Phosphatidylinositol 5-phosphate 4-kinase type-2 alpha (Homo sapiens), P48426. PI5P4Kalpha enzyme, ADP-Glo luminescence, 60 min; active compounds read low. max response, %. 1.2% of 330,000 active; active = max response of -50% or lower; inconclusive = between -30% and -50%; inactive = -30% or higher; also: value at the top dose of about 77 µM; % is scaled to controls: 0 for no effect and ±100 for the full control effect
#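 qHTS, 1536-well: enzyme/substrate mix, compound by pin tool, 5 microM ATP final; RT 60 min; ADP-Glo reagents 1 (45 min) then 2 (30 min); luminescence.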
# G9a block: qHTS Assay for Inhibitors of Histone Lysine Methyltransferase G9a; G9a H3K9 monomethylation, AlphaScreen, 2 h; Potency, µM (highest dose often 102 µM), for the others: at the highest dose activity, negative = inhibition, most hits filed as inhibitors; 8.8% of 350,000 active; also: potency is read from the fitted curve at half-maximal effect; % is scaled to controls: 0 for no effect and ±100 for the full control effect; nearly all actives have a fitted effect of over 75% in size
# Target sequence (Q96KQ7 913-1193 limits assumed): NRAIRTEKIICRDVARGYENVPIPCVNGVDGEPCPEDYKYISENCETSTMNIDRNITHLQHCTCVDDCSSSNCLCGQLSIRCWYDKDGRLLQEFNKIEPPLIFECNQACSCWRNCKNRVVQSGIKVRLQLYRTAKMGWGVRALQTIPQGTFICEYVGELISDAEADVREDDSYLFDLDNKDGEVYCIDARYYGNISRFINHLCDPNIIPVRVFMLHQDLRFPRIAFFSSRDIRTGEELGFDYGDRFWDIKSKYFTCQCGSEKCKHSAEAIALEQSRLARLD
#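 Quantitative HTS format: methyltransferase activity on a biotin-tagged H3K9 peptide is measured by AlphaScreen, using a rabbit anti-monomethyl-H3K9 antibody with streptavidin donor and anti-IgG acceptor beads. Final levels are 20 nM enzyme, 500 nM peptide, 20 uM SAM; 2 h RT.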
# * = called active by the depositor; ? = inconclusive; / = not tested or not shown; ! = not active in a repeat; [ ] = another dose, or the depositor's remark. Unless noted, calls follow the shape of the dose curve; as a rule, active = well fitted curve in the direction sought with a large enough effect; inconclusive = small, poorly fitted or top-dose-only effect, or another doubt; inactive = no such curve, though single readings can be large; an effect the other way counts as inactive or inconclusive.
SMILES,HP1b chromo inh,JMJD2A Tudor,PLK1 PBD inh,BAZ2B inh,PI5P4Ka inh,G9a block
COc1cccc(/C=C/C(=O)Nc2cccc(C(C)=O)c2)c1OC,31%,1%,2%,-13%,0,-10%
O=C(Nc1ccc(C(=O)N2CCN(c3ccccn3)CC2)cc1)c1ccc(Br)o1,-1%,-32%,-10%,?,-22,11%[2.33 µM]
CC(C)(C)c1ccc(C2=NC(=O)C(CC(=O)O)S2)cc1 (stereo not given),-5%,-22%,27µM*,?,-9,50µM*
CC(=O)OCCN(C)c1cc(SC(C)C)c2nonc2c1[N+](=O)[O-],-1%,?,?,?,3,50µM*
Cn1c(N)c(C(=O)Nc2ccc(-c3ccccc3)cc2)sc1=S,?,50µM*,15µM*,50µM*,-5,8.9µM*
CN(C)CCCN(C(=O)c1sc2ccccc2c1Cl)c1nc2c(F)cccc2s1,-7%,?,5%,-17%,-2,25µM*
Cc1cc(-c2n[nH]c(=S)n2/N=C/c2ccccc2[N+](=O)[O-])n[nH]1,?,3.5µM*,-18%,?,-15,0.4µM*
CCOC(=O)c1[nH]c2ccc(F)cc2c1NC(=O)c1cc(OC)c(OC)c(OC)c1,-9%,-22%[11.4 µM],24µM*,3%,-20,-44%[12.7 µM]
Cc1nc2c(C)cccn2c1/C(O)=C1\C(=O)C(=O)N(CCN2CCOCC2)C1c1cccs1 (stereo not given),2%,?,-4%,?,/,20µM*
N[C@H](Cc1cnc[nH]1)C(=O)O,/,/,/,/,/,24%[59 µM]
O=CNC1CCCc2c1[nH]c1ccc(Cl)cc21 (stereo not given),-13%,56µM*,-4%,?,14,7.9µM*
O=c1ccc(-c2ccc(S(=O)(=O)Nc3cccc([N+](=O)[O-])c3)s2)n[nH]1,41%,-11%,-9%,-31%,1,71µM*
Cc1cc(=O)c(C(=O)Nc2cccc(C(=O)NC3CC3)c2)nn1-c1ccccc1Cl,14%,-11%,-10%,5%,6,5%[12.7 µM]
COc1ccc(CNC(=O)Cn2nc(C)c3c(C)n(-c4ccc(C)cc4)nc3c2=O)cc1OC,29%,89µM*,-17%,79µM*,-1,/
Cc1ccc(CNC(=O)CN2C(=O)CCc3cc(S(=O)(=O)N4CCCCC4)ccc32)cc1,27%,-7%,/,0%,/,-2%[12.7 µM]
CCc1ccc(NC(=O)CC2C(=O)N(c3ccccc3)C(=O)N2C(C)C)cc1 (stereo not given),12%,-13%,/,-4%,/,0%[59 µM]
O=C(O)COc1ccc2c(c1)O/C(=C\c1ccco1)C2=O,40µM*,20µM*,24µM*,40µM*,?,10µM*
CN1/C(=C\C=C2/C(=O)Oc3ccccc3C2=O)C(C)(C)c2ccccc21,-1%,3%,-106%,?,-4,?
CCCc1nnc(SCC(=O)Nc2nnc(CC)s2)n1CC1CCCO1 (stereo not given),23%[57 µM],0%,-2%,-1%,2,12%
CC1(CCc2ccc3c(c2)OCO3)NCCc2c1[nH]c1ccccc21 (stereo not given),14%,?,-8%,-38%,4,50µM*
COc1ccccc1-n1cnc2cc(NCc3cccs3)ccc21,?,45µM*,2%,45µM*,-10,?
CCCCCCCCCCCCCCCC[N+](C)(C)CC,17%,-8%,-3%,6%,-63*,14µM*!
COc1ccc(C(=O)NCC(=O)N2CCCC(C(F)(F)F)C2)cc1OC (stereo not given),18%,-18%,-2%,-28%,5,5%[0.501 µM]
O=C(COc1ccc(F)cc1)Nc1cc(S(=O)(=O)N2CCCCC2)ccc1N1CCCCC1,-5%,?,5%,?,7,2µM*
CC1(C)CC2(C)OC(=N)C1(C#N)C2(C#N)C#N (stereo not given),34%,-3%,-21%,-5%,-8,56µM*
SMILES,HP1b chromo inh,JMJD2A Tudor,PLK1 PBD inh,BAZ2B inh,PI5P4Ka inh,G9a block
COc1cc([N+](=O)[O-])ccc1NC(=O)/C=C/C(=O)O,14%,-16%,-10%,6%,1,50µM*
Cc1cc(C([O-])=C(C(=S)Nc2ccc(F)cc2)[n+]2ccccc2)c(C)n1-c1ccc(F)cc1,50µM*,/,-4%,/,-5,/
CCOC(=O)c1cnc(-n2nc(C)cc2C)nc1Nc1ccc(C)cc1,40%,-22%,-2%,-9%,16,?
Cc1ccc2c(c1)[C@@H]1[C@H](CO2)[C@H](c2ccccc2)[C@@]2(C)C(=O)N[C@H](C)C(=O)N12,23%,-6%,-3%,/,-3,/
O=C(c1ccc(Br)cc1)N1CCCc2ccccc21,8%,?,?,9%,3,3%
Cc1ccc(CNC(=O)CN2C(=O)CSc3ccc(S(=O)(=O)N4CCCCC4)cc32)cc1,7%,-35%,?,-21%,-2,10%[59 µM]
O=C(O)COc1c(-c2ccco2)oc2ccccc2c1=O,40%,-4%,0%,-2%,0,45µM*
CCn1c2ccccc2c2cc(C3C(C#N)=C(N)Oc4n[nH]c(COC)c43)ccc21 (stereo not given),-5%,?,6µM*,-37%,/,?
Cc1ccc(C)c(-n2nnnc2SCC(=O)NCC2CCCO2)c1 (stereo not given),35%,8%,8%,13%,1,9%[59 µM]
CC(=O)/C(N=Nc1ccc2c(c1)OCCO2)=C(\C)O,22%,?,-10%,-36%,-14,-45%
Cc1sc(-c2ccccn2)nc1OC(=O)c1ccc(Cl)c(Cl)c1,19%,-4%,-5%,-1%,/,40µM*
CCC(C(=O)Nc1ccc(C)c(Cl)c1)n1c(=O)c(-c2ccccc2NC(C)=O)nc2ccccc21 (stereo not given),10%,-14%,/,-11%,/,-36%[59 µM]
CS(=O)(=O)N1CCC2(CC1)CN(Cc1ccc(C#N)cc1)C2,/,/,/,/,/,9%[12.7 µM]
CCOc1ccccc1OCCCC(=O)N(CC)CC(=O)Nc1ccc(NC(C)=O)cc1,13%,-10%,1%,9%,2,50µM*
COC(=O)Cc1[nH]c(=S)[nH]c1C(=O)OC,7%,3.2µM*,-15%,-5%,-5,/
COc1ccc(CNC(=O)c2ccc(Cn3c(=O)c4cccn4c4cccnc43)cc2)c(OC)c1,29%,1%,/,-13%,/,4%[59 µM]
O=C1c2ccccc2NC(c2ccc(Br)o2)N1O (stereo not given),15%,79µM*,/,-36%,/,-40%[2.33 µM]
O=C(O)/C(=C\c1ccccc1Cl)c1ccc(S(=O)(=O)N2CCCCC2)s1,34%,-11%,-12%,-38%,-27,?
CC(=O)Oc1ccc2cc(-c3ccccc3)c(=O)oc2c1,21%,3%,10%,5%,0,26%[0.501 µM]
CC(C)(C)c1ccc(CSc2nc3c(c(=O)[nH]2)CCCC3)cc1,21%,-13%,/,-17%,/,5%[59 µM]
COc1cc(NC(=O)Nc2ccc3c(c2)OCO3)cc(OC)c1OC,8%,-15%,-7%,/,2,?
CCC(C)Oc1cc(-c2ccnc(Nc3cccc(Cl)c3)n2)ccn1 (stereo not given),59%,?,24µM*,52%,15,4%[12.7 µM]
O=C(O)c1cccc(Cn2c(Cl)c(/C=N/NC(=O)c3ccccc3)sc2=O)c1,41%,-2%,-6%,-29%,4,31%[0.501 µM]
Cc1sc2ncnc(N3CCCCC3)c2c1C,35%,11%,-4%,7%,/,35%[12.7 µM]
